{"source": "PubChem BioAssay (Tox21)", "note": "Records with an inconclusive call do not appear. Where a call stands in place of a potency, no number is given. Active and inactive are the calls of the source. Calls come from the whole dose curve; as a rule, active = well fitted cell-killing curve with a large enough effect in the repeat runs; inconclusive = weak or mixed curves, or effect the other way; inactive = no such curve, though single readings can be large or run the other way. Potency is the fitted concentration of half-maximal effect."}
{"test": "qHTS assay for identifying genotoxic compounds that show differential cytotoxicity against isogenic chicken DT40 cell lines with known DNA damage response pathways - wild type cell line (AID 743012); note: nearly all actives have a fitted effect of over 60% in size", "conditions": "DT40 wild type chicken cells viability, CellTiter-Glo, 40 h; series mostly up to 68.4 µM", "summary_of_the_method": "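Using parental DT40 (300 cells/well), compounds delivered in DMSO incubate 40 h at 37 C/5% CO2. CellTiter-Glo reagent then stands 30 min at room temperature, and luminescence gives cell viability.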"}
{"smiles": "NS(=O)(=O)c1cc2c(cc1Cl)NC(Cc1ccccc1)NS2(=O)=O", "note": "(stereo unspecified)", "Potency": "inactive"}
{"smiles": "c1cnc2cc3c(cc2n1)[C@@H]1CNC[C@H]3C1", "Potency": "inactive"}
{"smiles": "NCCCC[C@H](NC(=O)[C@@H]1CCCN1C(=O)[C@@H]1CSSC[C@H](N)C(=O)N[C@@H](Cc2ccccc2)C(=O)N[C@@H](Cc2ccccc2)C(=O)N[C@@H](CCC(N)=O)C(=O)N[C@@H](CC(N)=O)C(=O)N1)C(=O)NCC(N)=O", "Potency": "inactive"}
{"smiles": "c1ccc2c(c1)Sc1ccccc1N2CCN1CCCC1", "Potency": "10.6 µM (active)"}
{"smiles": "O=C(O)C1CCCN1", "note": "(stereo unspecified)", "Potency": "inactive"}
{"smiles": "CCCCC(=O)OCC(=O)[C@]1(O)Cc2c(O)c3c(c(O)c2[C@@H](O[C@H]2C[C@H](NC(=O)C(F)(F)F)[C@H](O)[C@H](C)O2)C1)C(=O)c1c(OC)cccc1C3=O", "Potency": "1.5 µM (active)"}
